In all, about 1,400 compounds went through this assay and about 25 (2%) were called active. About 19% were inconclusive and are not listed. Calls come from the whole dose curve; as a rule, active = well fitted inhibition curve with a large enough effect; inconclusive = small, poorly fitted or top-dose-only effect; inactive = flat fitted curve, though single readings scatter. Not all results are given here.
Assay: Nrf2 qHTS screen for inhibitors: A549 ARE-Fluc Cytotoxicity Counterscreen for Hit Validation
Conditions: A549 ARE-Fluc cells; series mostly up to 46.1 µM
Description: Nrf2 is a transcription factor that maintains cellular redox homoestasis and protects cells from xenobiotics. Nrf2 binds to the antioxidant response element (ARE) to induce gene expression of a broad spectrum of genes that encode for antioxidants. […] Finding a small molecule that act as an inhibitor of Nrf2 function would represent a novel therapeutic target that could lead to improvement in survival of patients undergoing chemo- and/or radio- therapy.
In collaboration with the Biswal laboratory, a cell based, luminescence assay (BugLite) was developed to detect the Nrf2 activity using the A549 ARE_Fluc cells (AID 504648). This assay was coupled with a fluorescence based (CellTiter Fluor) cytotoxicity assay to identify and exclude toxic compounds. This coupled assay was used to evaluate selected compounds for hit validation. The data herein is the result of the CellTiter Fluor assay where decrease in fluorescence signal = cytotoxicity. Inactivity is the desired outcome for this assay.
NIH Chemical Genomics Center [NCGC]
NIH Molecular Libraries Probe Centers Network [MLPCN]
Assay Submitter (PI): Shyam Biswal, Johns Hopkins University
[1] Shibata T., et al., Genetic alteration of Keap1 confers constitutive Nrf2 activation and resistance to chemotherapy in gallbladder cancer. Gastroenterology, 2008.
[2] Sjoblom T., et al., The consensus coding sequences of human breast and colorectal cancers. Science, 2006.
Five uL of cell suspension was dispensed into 1536-well white TC-treated plate using the Kalypsys dispenser to achieve a density of 5000 cells/well in all columns except column 1. The plates were incubated at 37deg C at 5% CO2 for 2 hours before 23 nL of compounds were added with the Kalypsys pin tool equipped with a 1,536-pin array. The control compounds Budesonide and Staurosporine were added at a concentration of 2mM. Budesonide was also added as a 1:10 titration, starting at 200uM, to achieve the dose-response control signal. The plates were incubated for 18-24 hour at 37deg C, 5% CO2 followed by a 5ul addition of 5% FBS OPTI-MEM growing media in column 1 as negative control. One microliter of 5x CellTiter Fluor (Promega) was added to each well and the assay plates were incubated at 37deg C, 5% CO2 for 30 minutes. The fluorescence signal was read using the PerkinElmer ViewLux plate reader (Ex = 405 nm /Em = 525 nm) for a 3 second exposure. After the signal was taken, 3 uL of 3x BugLite was dispensed into all wells. The plates were then incubated at room temperature for 15 minutes. A second ViewLux read (40 sec exposure) was performed to detect the luminescence signal. Cytotoxicity was assessed through the first fluorescent read while biochemical activity against Nrf2 was measured in the luminescent read. The data was normalized to the positive and negative controls.

Row | SMILES | outcome
1 | CCC(C)N1C(=O)S/C(=C/c2ccc(Sc3nc4ccccc4[nH]3)o2)C1=O (stereo unspecified) | inactive
2 | CC(C)(C)c1ccc(Oc2ccc(N)cc2)cc1 | inactive
3 | CCOc1ccc(S(=O)(=O)N2CCCCC2)cc1NC(=O)CN1CCCC1c1cccs1 (stereo unspecified) | inactive
4 | O/N=C(\C[n+]1ccccc1)c1ccc(Br)cc1 | inactive
5 | COc1ccc(C(=O)C[n+]2ccc(N)c(C)c2C)cc1 | inactive
6 | Cc1csc[n+]1CCC1CCCCC1 | inactive
7 | CCCCNc1nc2c(c(=O)n(C)c(=O)n2C)n1Cc1cccc(OC)c1 | inactive
8 | COc1cccc(-c2nc(CS(=O)(=O)CC(=O)N3CCN(c4cc(C)ccc4C)CC3)c(C)o2)c1 | inactive
9 | CC(C)Cn1c(N)c(C(=O)COC(=O)CN2C(=O)C3CC=CCC3C2=O)c(=O)n(C)c1=O (stereo unspecified) | inactive
10 | O=C1C=C(c2ccnc3cc(Cl)ccc23)C[C@@H](c2ccc3c(c2)OCO3)C1 | inactive
11 | CN(Cc1cccnc1)C(=O)c1cc(COc2ccc3ncccc3c2)on1 | inactive
12 | Cc1ccc(NS(=O)(=O)c2cccs2)cc1S(=O)(=O)N1CCCCCC1 | inactive
13 | CC(=O)OC(C)C[N+](C)(C)C (stereo unspecified) | inactive
14 | Cn1nccc1C(=O)NC1CCCc2c1cnn2-c1ccc(F)cc1F (stereo unspecified) | inactive
15 | COCCn1c(SCC(=O)Nc2ccccc2F)nc2c(c1=O)SCC2 | inactive
16 | CC(=O)N1c2ccc(S(=O)(=O)N3CCCC(C(=O)Nc4cccc(Cl)c4)C3)cc2CC1C (stereo unspecified) | inactive
17 | CC1CCCN(S(=O)(=O)c2ccc(C(=O)Nc3nnc(-c4ccncc4)o3)cc2)C1 (stereo unspecified) | inactive
18 | CC(=O)N1CCCc2cc(S(=O)(=O)N3CCCC(C(=O)N4CCN(c5cccc(Cl)c5)CC4)C3)ccc21 (stereo unspecified) | inactive
19 | O=C(CN1C(=O)c2ccccc2S1(=O)=O)N1CCc2ccccc21 | inactive
20 | CC1(C)O[C@@H]2CC3C4C[C@H](F)C5=CC(=O)C=CC5(C)C4C(O)CC3(C)[C@]2(C(=O)CO)O1 (stereo partly specified) | inactive
21 | Cc1ccc(NC(=O)C2CC(=O)N(c3ccc4c(c3)OCCO4)C2)cc1S(=O)(=O)N1CCCCCC1 (stereo unspecified) | inactive
22 | C=CCC1(CC=C)CCCN1C(=O)c1cc(COc2ccc(-n3cncn3)cc2)on1 | inactive
23 | COc1ccc(CC(=O)Nc2nc(-c3ccc(F)c(F)c3)cs2)cc1OC | inactive
24 | CC(C)(C)n1ncc2c(=O)n(Cc3ccc(C(=O)c4ccccc4)cc3)cnc21 | inactive
25 | Brc1c(CSc2nncc3ccccc23)nc2ccccn12 | inactive
26 | CCC(C)(C)c1ccc(Oc2ccc(NC(=O)COC(=O)C3=COCCO3)cc2)cc1 | inactive

Row | SMILES | outcome
27 | OCCCNc1nccc(-c2cc(Nc3cccc(Cl)c3)ncn2)n1 | inactive
28 | CC(=O)N1c2ccc(S(=O)(=O)N3CCCC(C(=O)NCc4ccc(Cl)cc4)C3)cc2CC1C (stereo unspecified) | inactive
29 | Cc1cc(C)c(-c2csc(NC(=O)CCCc3nc4ccccc4c(=O)[nH]3)n2)c(C)c1 | inactive
30 | COc1ccc(CCNC(=O)c2ccc(CS(=O)(=O)c3ccc(Br)cc3)o2)cc1OC | inactive
31 | Cc1cccc(N2CCN(C(=O)CCS(=O)(=O)c3ccc4c(c3)NC(=O)C(C)S4)CC2)c1C (stereo unspecified) | inactive
32 | O=C(OCCOc1ccccc1Cl)c1cc(S(=O)(=O)N2CCCCC2)ccc1N1CCOCC1 | inactive
33 | Cc1nc(N2CCOCC2)c2c(C)c(C(=O)Nc3ccc(C(F)(F)F)cc3)sc2n1 | inactive
34 | Cc1ccc(S(=O)(=O)N2C[C@@H]3CCCC[C@@H]3[C@@H](C)[C@H]2c2cn(Cc3ccccc3)c3ccc(F)cc23)cc1 | inactive
35 | Cc1ccc(S(=O)(=O)N2CCN(c3ncnc4ccccc34)CC2)cc1 | inactive
36 | COc1ccc(OC)c(Cc2cnc3nc(N)nc(N)c3c2C)c1 | inactive
37 | O=C(Nc1ccncc1)c1c(F)cccc1F | inactive
38 | O=C(Nc1ccc(Br)cn1)C1CCN(S(=O)(=O)c2cccs2)CC1 | inactive
39 | O=C(CCC(=O)N1CCN(S(=O)(=O)c2ccc(Cl)cc2)CC1)NCc1cccc(C(F)(F)F)c1 | inactive
40 | Cc1cc(C(=O)NC2CCCc3c2cnn3-c2cccc(C)c2C)c(C)o1 (stereo unspecified) | inactive
41 | CCOC(=O)c1cnc(-n2nc(C)cc2C)nc1NNc1cc(C)nc(-c2ccccc2)n1 | inactive
42 | COc1ccc(N2CCN(C(=O)CSCc3nc(-c4ccccc4Cl)oc3C)CC2)cc1 | inactive
43 | CCCOc1ccc(Cc2c(Cl)nc(SC)nc2NC)cc1 | inactive
44 | O=c1[nH]c(SCc2cccc(F)c2)nc2ccccc12 | inactive
45 | O=C(CSc1nnc2c(n1)[nH]c1ccccc12)NC1CCCCC1 | inactive
46 | CCCN(c1ccc(C(C)C)cc1)S(=O)(=O)c1c(C)[nH]c(=O)[nH]c1=O | inactive
47 | CC1CCN(S(=O)(=O)c2ccc(NC(=O)C3CC(=O)N(c4ccccc4)C3)cc2)CC1 (stereo unspecified) | inactive
48 | CCCOc1ccc(C(=O)Nc2ccc3oc(-c4cccc(Cl)c4Cl)nc3c2)cc1 | inactive
49 | c1ccc(C(=NNc2nc3ccccc3s2)c2ccccn2)cc1 | inactive
50 | CCNS(=O)(=O)c1ccc(CCC(=O)N2CCN(c3cc(Cl)ccc3C)CC2)cc1 | inactive
51 | Cc1c(Cl)cccc1NC(=O)Cn1cc(C(=O)c2cccs2)c2ccccc21 | inactive
